GBA activity = human lysosomal glucosylceramidase modulation | P04062 | purified enzyme, resorufin glucoside fluorescence (screen aimed at inhibitors), 20 min | Potency, µM | 48,000 compounds, 1.1% hits | AID 360; in the data active = potency below about 15 µM; inconclusive = mostly about 16 µM to 33 µM;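 note: the screen sought inhibitors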
Target sequence (P04062 whole entry, looked up): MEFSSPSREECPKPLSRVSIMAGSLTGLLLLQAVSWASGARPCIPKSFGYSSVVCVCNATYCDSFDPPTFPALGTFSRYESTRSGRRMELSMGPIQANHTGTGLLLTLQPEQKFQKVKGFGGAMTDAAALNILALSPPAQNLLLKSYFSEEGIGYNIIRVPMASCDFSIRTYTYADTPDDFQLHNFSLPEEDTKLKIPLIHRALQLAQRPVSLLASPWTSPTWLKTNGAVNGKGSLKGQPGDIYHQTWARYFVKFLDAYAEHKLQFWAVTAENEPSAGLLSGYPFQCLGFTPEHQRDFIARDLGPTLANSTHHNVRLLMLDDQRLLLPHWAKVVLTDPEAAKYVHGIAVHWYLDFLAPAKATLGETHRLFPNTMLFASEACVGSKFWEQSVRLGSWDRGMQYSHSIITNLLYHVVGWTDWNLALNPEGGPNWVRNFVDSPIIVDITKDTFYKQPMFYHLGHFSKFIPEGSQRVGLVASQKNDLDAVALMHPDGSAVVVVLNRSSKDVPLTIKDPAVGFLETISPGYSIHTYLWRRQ
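Compounds titrated against 0.2 nM normal enzyme, 30 uM resorufin beta-D-glucopyranoside substrate, citrate/phosphate buffer with taurocholate and tween-20, pH 5.9. Reaction ran 20 min at room temperature; fluorescence (Ex 548/Em 600) gave AC50.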
Bst PK mod = pyruvate kinase (B. stearothermophilus) modulation; Potency, µM; purified pyruvate kinase, luminescence ATP production; ribose 5-phosphate activator present at AC10; 51,000 compounds, 1.2% hits; AID 361; in the data active = potency below about 11 µM; inconclusive = mostly about 12 µM to 25 µM;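 the screen sought inhibitors and activators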
Each line names hits and unclear results; the compound was inactive in the other large screens. This is a sample that favours compounds with a hit; in the whole collection about 2.3% have one here.

c1ccc2nc(N3CCCC3)c(N3CCCC3)nc2c1	none
Cc1noc(C)c1S(=O)(=O)Nc1ccc(C(=O)NCCc2ccccc2)cc1	GBA activity 1.6
CCOc1ccc(NC(=O)c2ccncc2)cc1	none (no result: Bst PK mod)
O=c1[nH]c2ccccc2n1CCCN1CCN(C(c2ccccc2)c2ccccc2)CC1	none (no result: GBA activity)
COc1cc2nc(NCCN3CCOCC3)n3nc(-c4ccccc4)nc3c2cc1OC	none
COC(=O)c1cc(OC)c(OC)cc1NC(=O)c1oc2ccccc2c1C	none
COc1ccc(CNC(=O)c2ccc(NS(=O)(=O)c3c(C)noc3C)cc2)cc1	GBA activity inconclusive
Cn1nc(-c2ccccc2)c2nc3ccccc3nc21	Bst PK mod 8 (no result: GBA activity)
CC(C)Cn1c(=O)c2c(nc3n2CCCN3CCc2ccccc2)n(C)c1=O	none
O=C(NC1CCCCC1)C1CCN(S(=O)(=O)N2CCCCCC2)CC1	none
CCOc1cccc(NC(=O)C2CC(=O)NC(=Nc3ccccc3)S2)c1 (stereo not given)	none (no result: GBA activity)
COc1ccc2c(CC(=O)NCc3ccc4c(c3)OCO4)coc2c1	none (no result: GBA activity)
Cc1ccc(C(c2nnnn2CC2CCCO2)N2CCN(c3cccc(C)c3C)CC2)cc1 (stereo not given)	none (no result: GBA activity)
Cn1c(=O)n(CCc2ccccc2)c(=O)c2c1nc1n2CCCN1CCc1ccccc1	GBA activity 9
O=C(CSc1c2c(nc3ccc(Cl)cc13)CCCC2)N1CCN(C(=O)c2ccco2)CC1	none
COc1ccc(C2C(C(=O)N3CCN(C)CC3)c3ccccc3C(=O)N2C2CCCCC2)cc1 (stereo not given)	none (no result: GBA activity)
CC1CN(S(=O)(=O)c2ccc(NC(=O)c3cc(-c4ccccc4O)n[nH]3)cc2)CC(C)O1 (stereo not given)	GBA activity 7.6
CN1CCN(CCCNc2nc3ccccc3c3nc(-c4ccccc4)nn23)CC1	Bst PK mod 10
O=C1OC(Nc2nc3ccccc3s2)c2ccccc21 (stereo not given)	GBA activity 15
O=C(Cn1nnc(-c2ccccc2-n2cnnn2)n1)NCc1ccccc1	none
CCOC(=O)CSc1nc(-c2ccc3c(c2)OCO3)ccc1C#N	Bst PK mod 4.3 (no result: GBA activity)
O=C(Cn1c(-c2ccccc2)noc1=O)NCc1ccccc1	none
Cn1c(=O)n(CCc2ccccc2)c(=O)c2c1nc1n2CCCN1Cc1ccccc1	none
COc1ccc(N2CCCn3c2nc2c3c(=O)n(CCc3ccccc3)c(=O)n2C)cc1	GBA activity 12
Nc1nc(Nc2ccccc2)nc2ccccc12	GBA activity inconclusive, Bst PK mod 5.5
COc1ccccc1NC(=O)c1ccc(NS(=O)(=O)c2c(C)noc2C)cc1	none
CC1(c2ccc(Cl)cc2Cl)OCC(Cn2ccnc2)O1 (stereo not given)	none
O=C(Nc1ccc(OC(=O)c2ccncc2)cc1)c1ccncc1	GBA activity 1.9
Cn1c(=O)c2c3c(sc2n2c(SCC(N)=O)nnc12)CC(C(C)(C)C)CC3 (stereo not given)	none (no result: GBA activity)
N#Cc1c(N)n[nH]c1-c1cc2c([nH]1)CCCC2	Bst PK mod 6.3 (no result: GBA activity)
N#CCSc1nc2c(sc(=S)n2Cc2ccco2)c(=O)n1-c1ccc(F)cc1	GBA activity 6
COc1ccc(S(=O)(=O)N2CCN(c3cc(-c4ccccc4)nc4ncnn34)CC2)cc1	none
COc1ccc(-c2cc(N3CCCC3)n3ncnc3n2)cc1	Bst PK mod 9.2
COc1ccc(OCCn2c(=N)n(CCO)c3ccccc32)cc1	GBA activity 4.3
O=C1CCCc2c1[nH]c1ccccc21	none
COc1ccc(C(=O)Cn2nnc(-c3cccs3)n2)cc1	none (no result: Bst PK mod)
Cc1ccccc1-n1nnnc1SCC(N)=O	none (no result: Bst PK mod)
Cc1ccc(C2/C(=C(\O)c3c(C)nc4ccccn34)C(=O)C(=O)N2CCCN2CCOCC2)o1 (stereo not given)	none
c1ccc(-c2nc(NCc3cccnc3)c3oc4ccccc4c3n2)cc1	none (no result: Bst PK mod)
O=C(NC1CCCCCCC1)C1CCN(S(=O)(=O)N2CCC3(CC2)OCCO3)CC1	GBA activity 11
CCOC(=O)c1ccc(NC(=O)CSc2nnnn2CCCO)cc1	none
COc1ccc(OC)c2sc(N3CCCCC3)nc12	Bst PK mod inconclusive
CCSCc1nnc(SCC(=O)Nc2cccc(SC)c2)n1C	none
O=C1OC(Nc2nccs2)c2ccccc21 (stereo not given)	none
COc1ccccc1N1CCN(S(=O)(=O)Cc2ccccc2Cl)CC1	none
O=C1c2ccccc2S(=O)(=O)N1CC(O)Cn1ccc2ccccc21 (stereo not given)	none
CCOC(=O)Cn1c(=O)c2c(nc(Br)n2Cc2ccc(Cl)cc2)n(C)c1=O	none
Cn1cccc1C(C(=O)NC1CCCCC1)N(C(=O)Cc1cccs1)c1ccc2c(c1)OCCO2 (stereo not given)	GBA activity inconclusive
CCOC(=O)CSc1nc(-c2ccncc2)ccc1C#N	none (no result: GBA activity)
Cc1cccn2c(N)c(-c3ccccc3)nc12	none (no result: Bst PK mod)
CCCNC(=O)N1CCN(S(=O)(=O)c2ccc(C)c(C)c2)CC1	Bst PK mod inconclusive
CCn1c(=S)sc2c(=O)n(-c3ccccc3)c(SC)nc21	none
CCn1c(C)nc2cc(C(=O)OCCC(F)(F)F)ccc21	GBA activity 11
CCOc1ccc(N2CCCn3c2nc2c3c(=O)n(CCc3ccccc3)c(=O)n2C)cc1	none
c1ccc2c3c([nH]c2c1)-c1[nH]ncc1CC3	Bst PK mod 3.1
C=CCn1c(SCc2c(F)cccc2Cl)nnc1-c1ccco1	none
Oc1ccc(Nc2nc(N3CCCC3)c3ccccc3n2)cc1	GBA activity 8.8
Cn1c(=O)n(Cc2ccccc2F)c(=O)c2c1nc1n2CCCN1CCc1ccccc1	GBA activity 14
COc1ccc(OCC(O)Cn2c(=N)n(CCN3CCCCC3)c3ccccc32)cc1 (stereo not given)	none
COc1ccc(C2C(C#N)=C(SC)NC3=C2C(=O)CC(C)(C)C3)cc1 (stereo not given)	none (no result: GBA activity)
O=C(NC1CCS(=O)(=O)C1)c1ccc(-c2ccc(Br)cc2)o1 (stereo not given)	GBA activity inconclusive, Bst PK mod 7.8
Cc1cc(C(F)(F)F)nc(Nc2nc(C)c3ccccc3n2)n1	none
Cc1cc(Nc2ccc(N3CCC(C)CC3)cc2)n2ncnc2n1	none (no result: Bst PK mod)
N#CCCCCN1c2cccc3cccc(c23)S1(=O)=O	Bst PK mod 7.9
CC1CN(S(=O)(=O)c2ccccc2)CC(C)O1 (stereo not given)	none
CCOC(=O)c1ccc2c(c1)nc(SCC(=O)N1CCCCC1)n2CC	none
COC(=O)c1ccc(C2C(C#N)=C(C)NC3=C2C(=O)CC(C)(C)C3)cc1 (stereo not given)	GBA activity 12
CC(C)NC(=O)CCNC(=O)c1ccc(F)cc1	none
Cc1ccccc1OCCN1C(=O)NC2(CCc3ccccc32)C1=O (stereo not given)	none (no result: Bst PK mod)
COc1cc(NC(=O)c2ccc(-c3ccc(Br)cc3)o2)ccc1NC(=O)C(C)C	none
Cc1cccc(C)c1-n1nnnc1SCSc1nnnn1-c1c(C)cccc1C	Bst PK mod 3.5
COc1ccc(C2C(C(=O)NCCN3CCOCC3)c3ccccc3C(=O)N2C2CCCCC2)cc1 (stereo not given)	GBA activity 14
CCOc1ccc(OCC)c2sc(C)nc12	Bst PK mod 3.4
CCc1nnc(NC(=O)c2ccc(-c3cccc(C(F)(F)F)c3)o2)s1	GBA activity 1.8
CCOCCOCN(C#N)c1nc(OC)nc(N(C)C)n1	none
CCc1nnc(NC(=O)c2ccc(COc3ccccc3)o2)s1	none
Cc1ccc(C(=O)Cn2nnc(-c3ccccc3-n3cnnn3)n2)cc1	Bst PK mod 4.7
CCN1CC=C2C(C#N)=C(N)C(C#N)(C#N)C(c3cc(Cl)ccc3Cl)C2C1 (stereo not given)	none (no result: GBA activity)
COC(=O)c1c(NC(=O)c2ccco2)sc(C(=O)N2CCCC2)c1C	none
